The nature of assay [1]: NCI Yeast Anticancer Drug Screen. Data for the rad50 strain (AID 155).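 Note: 0% = growth of vehicle-only cultures of the same strain.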 To be noted: S. cerevisiae rad50 strain growth inhibition, hits give high values. An outline of the steps:
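Vehicle-treated cultures provide the reference for the growth inhibition reported for compound-exposed, repair-deficient yeast.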

Assay [2] can be described thus: NCI Yeast Anticancer Drug Screen. Data for the mec2-1 strain (AID 157). As to conditions: S. cerevisiae mec2-1 strain, hits give high values. An outline of the steps: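 Mutant yeast (mec2-1) grown with compound; growth inhibition relative to vehicle control reported.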
Assay [3] in a line: NCI Yeast Anticancer Drug Screen. Data for the sgs1 mgt1 strain (AID 161).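 Note: 0% = growth of cultures given vehicle only.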 As to conditions: S. cerevisiae sgs1 mgt1 strain, hits give high values. An outline of the steps:
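This yeast growth screen uses a strain with defined DNA-repair lesions; compound-treated growth is compared with vehicle-treated growth.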

Assay [4] can be described thus: NCI Yeast Anticancer Drug Screen. Data for the cln2 rad14 strain (AID 165).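 Note: 0% = growth equal to vehicle treated cultures.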 As to conditions: S. cerevisiae cln2 rad14 strain, hits give high values. An outline of the steps:
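Readout is yeast growth inhibition versus vehicle-treated controls, using a strain with cln2 and rad14 alterations exposed to compound.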

A short description of assay [5]: NCI Yeast Anticancer Drug Screen. Data for the bub3 strain (AID 167). As to conditions: S. cerevisiae bub3 mutant strain, hits give high values. An outline of the steps: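 Mutant yeast screening strain plus compound; vehicle-treated cultures serve as the 0% inhibition reference.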
Assay [6] in a line: NCI Yeast Anticancer Drug Screen. Data for the mlh1 rad18 strain (AID 175). To be noted: S. cerevisiae mlh1 rad18 strain growth inhibition, hits give high values. Summed up: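 Genetically defined yeast (DNA repair-deficient) exposed to compounds; growth inhibition determined relative to vehicle.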
Setting [7] is: at 5.0 µM (retest, dose inferred, filed as 0.5).
The mark [8] stands for this setting: at 50.0 µM (retest, dose inferred, filed as 5.0).

SMILES strings stand for the structures. This is part of a sample that, as a whole, favours compounds with a hit. Of some 79,000 tested, about 15% had one in any assay. A number with no mark means an inactive call. Calls of active or inactive are those of the source. Cut-off read from the data, not from the text of the source: active = growth inhibition above about 70%; inactive = the rest.

As to `CC(=O)Nc1ccc(-c2ccccc2)cc1[N+](=O)[O-]`, the growth inhibition in assay [1] (setting [7]) is -3%; in assay [1] (setting [8]) it was 4%; in assay [1] (at 50.0 µM) it was 14.9%; in assay [2] (setting [7]), -4%; in assay [2] (setting [8]) it was 0%; in assay [2] (at 50.0 µM), 16.6%. Further, the growth inhibition was -2% in assay [3] (setting [7]); 0% in assay [3] (setting [8]); -24.1% in assay [3] (at 50.0 µM); 0% in assay [4] (setting [7]); -7% in assay [4] (setting [8]); -113% in assay [4] (at 50.0 µM). Moreover, the growth inhibition in assay [5] (setting [7]) is 1%; in assay [5] (setting [8]) it was 5%; in assay [5] (at 50.0 µM), 44.4%; in assay [6] (setting [7]), -2%; in assay [6] (setting [8]) it was 2%; in assay [6] (at 50.0 µM) it was 41.7%.

With `O=c1cccccc1[O-].O=c1cccccc1[O-].O=c1cccccc1[O-].[La+3]`, the growth inhibition in assay [1] (setting [7]) is 87% (active); in assay [1] (setting [8]), 87% (active); in assay [1] (at 50.0 µM), 90.8% (active); in assay [2] (setting [7]) it was 52%; in assay [2] (setting [8]), 52%; in assay [2] (at 50.0 µM), 91.8% (active). Besides, the growth inhibition in assay [3] (setting [7]) is 92% (active); in assay [3] (setting [8]), 92% (active); in assay [3] (at 50.0 µM), 87.5% (active); in assay [4] (setting [7]), 59%; in assay [4] (setting [8]), 59%; in assay [4] (at 50.0 µM), 89.8% (active). The growth inhibition in assay [5] (setting [7]) was 26%; in assay [5] (setting [8]) it was 26%; in assay [5] (at 50.0 µM) it was 90.7% (active); in assay [6] (setting [7]) it was 74% (active); in assay [6] (setting [8]) it was 74% (active); in assay [6] (at 50.0 µM), 88.6% (active).

Consider `Cc1cc(C[P+](c2ccccc2)(c2ccccc2)c2ccccc2)c(C)cc1C[P+](c1ccccc1)(c1ccccc1)c1ccccc1`, for which the growth inhibition is 4% in assay [1] (setting [7]); 66% in assay [1] (setting [8]); 95.1% (active) in assay [1] (at 50.0 µM); -9% in assay [2] (setting [7]); 49% in assay [2] (setting [8]); 96.7% (active) in assay [2] (at 50.0 µM). Moreover, the growth inhibition in assay [3] (setting [7]) was 1%; in assay [3] (setting [8]), 61%; in assay [3] (at 50.0 µM), 91.6% (active); in assay [4] (setting [7]) it was 3%; in assay [4] (setting [8]), 32%; in assay [4] (at 50.0 µM), 82.5% (active). Also, the growth inhibition is 3% in assay [5] (setting [7]); 66% in assay [5] (setting [8]); 92.1% (active) in assay [5] (at 50.0 µM); 1% in assay [6] (setting [7]); 86% (active) in assay [6] (setting [8]); 94.5% (active) in assay [6] (at 50.0 µM).

For `CC(NNC(=S)N1CCCC1)c1cccnn1` (stereo not given), the growth inhibition in assay [1] (setting [7]) was 98% (active); in assay [1] (setting [8]), 99% (active); in assay [1] (at 50.0 µM), 89% (active); in assay [2] (setting [7]) it was 91% (active); in assay [2] (setting [8]), 99% (active); in assay [2] (at 50.0 µM), 92.3% (active). In addition, the growth inhibition in assay [3] (setting [7]) is 97% (active); in assay [3] (setting [8]) it was 99% (active); in assay [3] (at 50.0 µM), 88.6% (active); in assay [4] (setting [7]) it was 96% (active); in assay [4] (setting [8]), 99% (active); in assay [4] (at 50.0 µM) it was 90.5% (active). Moreover, the growth inhibition in assay [5] (setting [7]) was 98% (active); in assay [5] (setting [8]) it was 99% (active); in assay [5] (at 50.0 µM) it was 91.2% (active); in assay [6] (setting [7]), 97% (active); in assay [6] (setting [8]), 99% (active); in assay [6] (at 50.0 µM) it was 85.3% (active).

Regarding `CCOC(=O)N1CCN(C=S)CC1`, the growth inhibition in assay [1] (setting [7]) was -8%; in assay [1] (setting [8]) it was 6%; in assay [1] (at 50.0 µM), 31.1%; in assay [2] (setting [7]), 0%; in assay [2] (setting [8]), -7%; in assay [2] (at 50.0 µM), -23.3%. For the same compound, the growth inhibition in assay [3] (setting [7]) was -5%; in assay [3] (setting [8]) it was -17%; in assay [3] (at 50.0 µM), 57.7%; in assay [4] (setting [7]) it was 17%; in assay [4] (setting [8]), 31%; in assay [4] (at 50.0 µM), 15.8%. Also, the growth inhibition in assay [5] (setting [7]) was 8%; in assay [5] (setting [8]), 31%; in assay [5] (at 50.0 µM) it was 24%; in assay [6] (setting [7]), -5%; in assay [6] (setting [8]), -1%; in assay [6] (at 50.0 µM) it was 38.2%.

For the compound `C=C(C)C1CC/C(C)=C/CCC2(C)OC2CC/C(CO)=C\C1O` (stereo not given), the growth inhibition is 52% in assay [1] (setting [7]); 89% (active) in assay [1] (setting [8]); 91.1% (active) in assay [1] (at 50.0 µM); 80% (active) in assay [2] (setting [7]); 96% (active) in assay [2] (setting [8]); 93% (active) in assay [2] (at 50.0 µM). The growth inhibition was 41% in assay [3] (setting [7]); 95% (active) in assay [3] (setting [8]); 93% (active) in assay [3] (at 50.0 µM); 48% in assay [4] (setting [7]); 85% (active) in assay [4] (setting [8]); 91.7% (active) in assay [4] (at 50.0 µM). Also, the growth inhibition in assay [5] (setting [7]) is 90% (active); in assay [5] (setting [8]) it was 94% (active); in assay [5] (at 50.0 µM) it was 91.8% (active); in assay [6] (setting [7]), 87% (active); in assay [6] (setting [8]) it was 96% (active); in assay [6] (at 50.0 µM) it was 91.5% (active).

Take `O=C(NC(Cc1ccc(I)cc1)C(=O)O)c1cccc(Br)c1` (stereo not given): the growth inhibition in assay [1] (setting [7]) is 24%; in assay [1] (setting [8]), 39%; in assay [1] (at 50.0 µM), -14.4%; in assay [2] (setting [7]), 13%; in assay [2] (setting [8]) it was 6%; in assay [2] (at 50.0 µM), -35%. For the same compound, the growth inhibition is 23% in assay [3] (setting [7]); 37% in assay [3] (setting [8]); -20.5% in assay [3] (at 50.0 µM); 17% in assay [4] (setting [7]); 34% in assay [4] (setting [8]); -8.15% in assay [4] (at 50.0 µM). Also, the growth inhibition was 21% in assay [5] (setting [7]); 29% in assay [5] (setting [8]); -28.9% in assay [5] (at 50.0 µM); 23% in assay [6] (setting [7]); 32% in assay [6] (setting [8]); -15.9% in assay [6] (at 50.0 µM).

For `CN(C)CC(C)(CN(C)C)C(=O)/C=C/c1ccc(Cl)c(Cl)c1`, the growth inhibition in assay [1] (setting [7]) was 27%; in assay [1] (setting [8]) it was 98% (active); in assay [1] (at 50.0 µM), 99.7% (active); in assay [2] (setting [7]), 18%; in assay [2] (setting [8]), 99% (active); in assay [2] (at 50.0 µM), 99.8% (active). The growth inhibition is 38% in assay [3] (setting [7]); 98% (active) in assay [3] (setting [8]); 99.8% (active) in assay [3] (at 50.0 µM); 13% in assay [4] (setting [7]); 99% (active) in assay [4] (setting [8]); 99% (active) in assay [4] (at 50.0 µM). Further, the growth inhibition in assay [5] (setting [7]) is 12%; in assay [5] (setting [8]), 100% (active); in assay [5] (at 50.0 µM) it was 99.5% (active); in assay [6] (setting [7]), 41%; in assay [6] (setting [8]) it was 99% (active); in assay [6] (at 50.0 µM), 99.6% (active).

With `COc1ccc(SC2=C(N(C)C(C)=O)C(=O)c3ccccc3C2=O)cc1`, the growth inhibition was 98% (active) in assay [1] (setting [7]); 99% (active) in assay [1] (setting [8]); 99.5% (active) in assay [1] (at 50.0 µM); 97% (active) in assay [2] (setting [7]); 100% (active) in assay [2] (setting [8]); 99.7% (active) in assay [2] (at 50.0 µM). Moreover, the growth inhibition is 97% (active) in assay [3] (setting [7]); 100% (active) in assay [3] (setting [8]); 99.7% (active) in assay [3] (at 50.0 µM); 95% (active) in assay [4] (setting [7]); 99% (active) in assay [4] (setting [8]); 99.7% (active) in assay [4] (at 50.0 µM). Besides, the growth inhibition is 99% (active) in assay [5] (setting [7]); 99% (active) in assay [5] (setting [8]); 99.6% (active) in assay [5] (at 50.0 µM); 98% (active) in assay [6] (setting [7]); 99% (active) in assay [6] (setting [8]); 99.6% (active) in assay [6] (at 50.0 µM).

Turning to `CN(C)/N=C\C1CC=CCC1` (stereo not given), the growth inhibition is -148% in assay [1] (setting [7]); -148% in assay [1] (setting [8]); 25.2% in assay [1] (at 50.0 µM); -46% in assay [2] (setting [7]); -51% in assay [2] (setting [8]); 5.35% in assay [2] (at 50.0 µM). In addition, the growth inhibition was -58% in assay [3] (setting [7]); -61% in assay [3] (setting [8]); 30.9% in assay [3] (at 50.0 µM); -58% in assay [4] (setting [7]); -70% in assay [4] (setting [8]); 82.9% (active) in assay [4] (at 50.0 µM). In addition, the growth inhibition in assay [5] (setting [7]) was -71%; in assay [5] (setting [8]) it was -80%; in assay [5] (at 50.0 µM), 21.8%; in assay [6] (setting [7]) it was -141%; in assay [6] (setting [8]) it was -120%; in assay [6] (at 50.0 µM), 38%.

(Values after PubChem BioAssay (NCI).)
